# Among all 220,000 compounds or so, about 2,600 (1.2%) were called active.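 How the source made its calls: active means activation above the mean of all tested compounds plus 3 SD, set per screening run (cut at about 8.8% in these data); inactive means the rest.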 Many of the other results were omitted from the sample, so actives are more common in it than they were.
# Target: Wee1-like protein kinase (Homo sapiens) (UniProt P30291)
# Test: Wee1 degradation inhibitors, primary screen, cell-based, HeLa, Wee1K328M-luciferase, luminescence (AID 1321);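 further: cells exposed to compound for 20 h before luminescence read; 0% = DMSO alone and 100% = MG132 at 30 µM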
# Settings: HeLa Luc-Wee1K328M stability, at 5 µM, active compounds read high, 100% = proteasome inhibitor MG132 effect
row,Structure (SMILES),reporter increase
1,Cc1ccccc1OCC(=O)Nc1ccc(N2CCN(C(=O)C(C)C)CC2)c(Cl)c1,-0.59% (inactive)
2,CN1CCN(c2ccc(CNS(=O)(=O)c3cccc(F)c3)cc2)CC1,-0.49% (inactive)
3,Cc1cccc(NC(=O)CSc2nnc(CCCCCNC(=O)OC(C)(C)C)o2)c1C,-2.16% (inactive)
4,C#CCNc1ccc(C(=O)OCC)cc1,-0.22% (inactive)
5,Cc1ccccc1N1CCN(CCCOc2ccc3c(C)cc(=O)oc3c2)CC1,-1.06% (inactive)
6,Cc1ccc(NC(=O)CCN2CCc3ccccc3C2)cc1,0.24% (inactive)
7,CC(C)c1ccc(Nc2ncccc2C#N)cc1,19.9% (active)
8,CC(=O)N1CC[n+]2c(-c3ccc([N+](=O)[O-])cc3)csc21,-3.06% (inactive)
9,O=[N+]([O-])c1cccc2ncccc12,-1.36% (inactive)
10,O=C(/C=C/Sc1ncn[nH]1)c1ccc(Cl)cc1,9.14% (active)
11,S=c1[nH]nc(-c2cccs2)n1/N=C/c1cccs1,-2.19% (inactive)
12,COc1ccccc1NC(=O)C1=C(C)Nc2nc3ccccc3n2C1c1cccs1 (centres undefined),5.69% (inactive)
13,c1ccc(Nc2nc(-c3ccncc3)cs2)nc1,11.1% (active)
14,S=c1[nH]nc(-c2ccncc2)n1/N=C/c1ccccc1Cl,-0.32% (inactive)
15,COc1ccc([N+](=O)[O-])cc1N(CC(O)CN(CC(C)C)CC(C)C)S(=O)(=O)c1ccc(C)cc1 (centres undefined),-0.64% (inactive)
16,CC(CNS(=O)(=O)c1ccc(Br)cc1)CN(C)C (centres undefined),-0.62% (inactive)
17,COc1ccc(CS(=O)/C(Cl)=C(/Cl)C(=O)Nc2ccc(OC)nc2)cc1 (centres undefined),17.4% (active)
18,CCOc1ccccc1NC(=O)C1CCN(S(=O)(=O)c2c(C)nn(C)c2C)CC1,-1.78% (inactive)
19,C/C(CC(=O)NC(C)c1ccccc1)=N\NC(N)=S (centres undefined),-1.77% (inactive)
20,O=C(c1c(Cl)cccc1Cl)N1CCN(c2cccc3[nH]ccc23)CC1,0.73% (inactive)
21,COc1ccccc1NC(=O)c1c(Br)cnn1C,3.35% (inactive)
22,COC(=O)c1cc2c(N)c(C(=O)c3ccc(Cl)cc3)sc2nc1C(OC)OC,-2.57% (inactive)

row,Structure (SMILES),reporter increase
1,Cc1ccsc1/C=N/Nc1ccc(Cl)nn1,1.78% (inactive)
2,COc1ccc(CCNS(=O)(=O)c2cccc3cccnc23)cc1OC,-3.35% (inactive)
3,O=C(CNCc1cccs1)Nc1cc(S(=O)(=O)N2CCCC2)ccc1Cl,8.84% (active)
4,NC(=O)Cc1ccc2sc(-c3ccccc3)nc2c1,14.1% (active)
5,CCN(CC(=O)Nc1ccc(Cl)c(S(=O)(=O)N(C)C)c1)Cc1nc2ccccc2c(=O)[nH]1,9.09% (active)
6,O=c1c(/C=N/O)coc2ccc(Cl)cc12,13.3% (active)
7,Nc1ccc(C(=O)OCC(=O)NC2CCS(=O)(=O)C2)cc1[N+](=O)[O-] (centres undefined),-1.54% (inactive)
8,N/C(=N\OC(=O)c1cc(-c2ccccc2)nc2ccccc12)c1ccncc1,2.66% (inactive)
9,COC(=O)c1ccccc1NS(=O)(=O)c1ccc2[nH]c(=O)[nH]c2c1,-1.86% (inactive)
10,Cc1ccc(N=C2NC(=O)c3cccc([N+](=O)[O-])c32)cc1,8.82% (active)
11,O=C(NCc1ccccc1)c1ccc(CNc2c(N3CCCC3)c(=O)c2=O)cc1,-2.66% (inactive)
12,CCC1(C)Cc2c(sc3nc(SC)[nH]c(=O)c23)CO1 (centres undefined),-2.99% (inactive)
13,Cc1nnc(SCc2cc(=O)[nH]c(N3CCN(Cc4ccccc4)CC3)n2)s1,0.09% (inactive)
14,Cc1ccc(NNC(=O)c2c(F)cccc2Cl)cc1Cl,0.76% (inactive)
15,CCOc1cc(NC(=O)c2ccccn2)c(OCC)cc1NC(=O)c1ccc(OC)cc1,-0.73% (inactive)
16,CC#CC[N+](C)(C)CCCCCC,3.56% (inactive)
17,CC1(C)CC(CNCCC(c2ccc(F)cc2)c2ccco2)CCO1 (centres undefined),-2.08% (inactive)
18,Cc1ccc(NC(=O)/C(=C\c2ccccc2)NC(=O)c2ccco2)cc1,2.36% (inactive)
19,Cc1[nH]n(C)c(=O)c1N=Nc1ccc(S(C)(=O)=O)cc1,1.89% (inactive)
20,COCC(C)OC(=O)c1c(N)n(CCCN2CCOCC2)c2nc3ccccc3nc12 (centres undefined),-0.94% (inactive)
21,CCn1c(C(C)NC(=O)c2ccc(C)cc2)n[nH]c1=S (centres undefined),-0.98% (inactive)
22,CC1CC(NC(=O)/C(C#N)=C/c2ccc[nH]2)CC(C)(C)C1 (centres undefined),1.3% (inactive)

row,Structure (SMILES),reporter increase
1,O=C(COC(=O)c1ccc(S(=O)(=O)Nc2ccccc2)cc1)NCC1CCCO1 (centres undefined),-1.62% (inactive)
2,Cn1nc(C(C)(C)C)c(NC(=O)c2sccc2Cl)c1C(C)(C)C,1.43% (inactive)
3,CN(c1cccc(NC(=O)Nc2ccc(Cl)cc2)c1)S(C)(=O)=O,4.1% (inactive)
4,COc1ccc(CN2C(=O)C(C)S/C2=N/N=C/c2ccco2)cc1 (centres undefined),5.4% (inactive)
5,COc1ccccc1NC(=O)c1ccc(C)s1,-0.54% (inactive)
6,COc1cccc(/C=N/NC(=O)CNC(=O)c2ccc(S(=O)(=O)N3CCOCC3)cc2)c1OC,12.4% (active)
7,COc1cc(/C=C2/C(=O)NN(c3ccc(F)cc3)C2=O)cc([N+](=O)[O-])c1O,-0.14% (inactive)
8,COc1ccc(C(=O)N/N=C(\C)CC(=O)Nc2ccc(Cl)cn2)cc1,0.12% (inactive)
9,COc1ccc(NC(=O)CCN2C(=O)/C(=C/c3ccc4c(c3)OCO4)SC2=S)cc1,0.36% (inactive)
10,CN1CCc2nc(SC(C(=O)O)c3ccccc3)c(C#N)c(-c3cccs3)c2C1 (centres undefined),-1.79% (inactive)
11,CCCSc1ncccc1C(=O)O,5.65% (inactive)
12,Cc1onc(NC(=O)c2ccc([N+](=O)[O-])o2)c1Br,0.61% (inactive)
13,O=C(c1[nH]ncc1-c1ccc(Cl)cc1)C1CO1 (centres undefined),-0.11% (inactive)
14,COc1ccc(NC(=S)NCCNC(C)=O)cc1,0.16% (inactive)
15,CC(C)c1ccc(C(=O)NCCCc2ccccc2)cc1,-2.16% (inactive)
16,CC(C)n1c(=S)[nH]c2cc(C(F)(F)F)ccc21,-2.42% (inactive)
17,CC(C)c1csc(CN2CCC(CO)(Cc3ccccc3)CC2)n1,11.4% (active)
18,O=C(c1ccc(=O)oc1)N1CCC(C(O)(c2ccccc2)c2ccccc2)CC1,4.74% (inactive)
19,CC(=O)c1cc(C#N)c(SCC(=O)Nc2nccs2)nc1C,8.83% (active)
20,CSCCC(NS(=O)(=O)c1ccc2c(c1)oc(=O)n2C)C(=O)NCc1ccccc1 (centres undefined),5.59% (inactive)

# From PubChem BioAssay AID1321 (The Scripps Research Institute Molecular Screening Center, 2008)
